Out of some 1,600 compounds screened, about 25 (2%) were called active. About 7% were inconclusive and are not listed. Calls come from the whole dose curve; as a rule, active = well fitted inhibition curve with a large enough effect; inconclusive = small, poorly fitted or top-dose-only effect, or effect the other way; inactive = no such curve, though single readings can be large or run the other way. What follows is part of a selection rich in actives, with near analogues and random picks from the rest.
Molecular target: Runt-related transcription factor 1 (Homo sapiens) + Core-binding factor subunit beta (Homo sapiens) (UniProt Q01196+Q13951)
Experiment: qHTS Assay for Compounds Blocking the Interaction Between CBF-beta and RUNX1 for the Treatment of Acute Myeloid Leukemia: Hit Validation with Orthogonal Assay
Details: CBFbeta-RUNX1 binding orthogonal assay, biochemical; series mostly up to 41 µM; activity change, negative = inhibition: at the top concentration
Procedure, shortened: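 This is an orthogonal TR-FRET assay. His6-CBF-beta and biotin-RUNX1 (30 nM each) were preincubated with compound for 30 min, then Tb-anti-His antibody (0.44 ng) and streptavidin-XL665 (5 nM) were added. The signal was read after 90 min.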
% is set by controls: 0 for no effect and ±100 for the full control effect; potency is the fitted concentration of half-maximal effect.

Chain of Runt-related transcription factor 1 (Homo sapiens) + Core-binding factor subunit beta (Homo sapiens) (Q01196 whole entry, looked up): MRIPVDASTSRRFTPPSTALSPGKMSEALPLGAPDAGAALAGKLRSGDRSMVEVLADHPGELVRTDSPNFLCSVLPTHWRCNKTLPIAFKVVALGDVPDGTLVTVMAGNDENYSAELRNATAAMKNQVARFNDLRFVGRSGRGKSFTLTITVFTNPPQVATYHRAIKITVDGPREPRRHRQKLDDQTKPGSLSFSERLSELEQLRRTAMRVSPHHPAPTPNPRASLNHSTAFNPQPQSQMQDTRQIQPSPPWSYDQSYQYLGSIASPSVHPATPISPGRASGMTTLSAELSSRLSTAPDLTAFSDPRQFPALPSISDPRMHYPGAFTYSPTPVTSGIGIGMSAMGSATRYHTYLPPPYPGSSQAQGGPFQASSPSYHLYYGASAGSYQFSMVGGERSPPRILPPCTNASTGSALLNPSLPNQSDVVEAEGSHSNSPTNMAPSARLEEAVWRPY
Chain of Runt-related transcription factor 1 (Homo sapiens) + Core-binding factor subunit beta (Homo sapiens) (Q13951 whole entry, looked up): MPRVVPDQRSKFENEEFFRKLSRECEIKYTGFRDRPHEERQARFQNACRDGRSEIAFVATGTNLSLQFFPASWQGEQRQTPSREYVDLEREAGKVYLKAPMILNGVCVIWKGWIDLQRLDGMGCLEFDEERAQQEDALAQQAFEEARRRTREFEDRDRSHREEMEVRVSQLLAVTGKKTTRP

Activity change, negative = inhibition, inactive:
Cc1cc(Cl)c2cc3ccccc3cc2n1 -4.05%
Clc1nc(Cl)nc(-c2cn(-c3ccccc3)c3ccccc23)n1 -21.3%
CC(=O)Nc1ccc(Nc2cc(C(C)C)nc3c(-c4ccccc4)c(C)nn23)cc1 9.96%
c1ccc2oc(-c3ccn[nH]3)cc2c1 13%
COc1ccccc1C1CCN(C(=O)c2ccco2)CC1 13.8%
O=C(/C=C/c1ccc(O)c(O)c1)c1ccccc1O 15.8%
Cc1nn(-c2ccccc2)nc1C(=O)NNC(=O)c1cccc2ccccc12 22.3%
CCC(C)NC(=O)CC(C)C (centres undefined) 0.673%
COc1ccc(NC(=O)Nc2nc3ccccc3s2)cc1 -7.1%
Cc1nn2c(NCCN(C)C)c3c(nc2c1-c1ccccc1)CCCC3 -6.26%
COc1cscc1C(=O)O 0.991%
Cc1cccn(Cc2c(F)cccc2Cl)c1=O -6.17%
CC(C)(C)OC(=O)N1CCCN(C(=O)Nc2cccc(Cl)c2)CC1 -9.47%
CN(C)c1cc(-c2ccc(Cl)cc2Cl)oc(=O)c1Cl 32.5%
CCSc1cc(Cl)nc(N)n1 17.2%
COc1ccc2nc(-c3ccc(Cl)cc3)cc(C(=O)O)c2c1 34.7%
CC(C)N(Cc1ccccc1)C(=O)c1ccc2nsnc2c1 18%
CCC(C)c1ccc(OCc2ccc(C(=O)OC)o2)cc1 (centres undefined) 5.36%
O=C(O)C1CCc2sc3[nH]c(=S)n(-c4ccccc4)c(=O)c3c21 (centres undefined) 12.3%
Cc1nn(C)c(=O)c(N)c1-c1cc(-c2ccc(Cl)c(Cl)c2)n[nH]1 9.21%
Fc1ccc(C(CCNCc2cccs2)c2ccco2)cc1 (centres undefined) 10.9%
COc1ccccc1C1CCN(C(=O)c2cccs2)CC1 1.7%
COC(=O)c1scc(C)c1NC(=O)/C=C/C(=O)O -12.4%
CC(C)(C)C(=O)Nc1ccccc1C(=O)NCc1cccnc1 7.35%
O=C(O)C1CC(c2ccccc2)=Nc2ccccc2S1 (centres undefined) -10.5%
CCN(CC)c1ncc(C#N)c(N)n1 -7.89%
O=C(N/N=C/C(Br)=C/c1ccccc1)C(O)c1ccccc1 (centres undefined) 8.96%
CC(=O)CCn1cc([N+](=O)[O-])nc1C -5.17%
c1ccc(-c2ccc(C3=Nn4c(nnc4-c4cccs4)SC3)cc2)cc1 2.54%
CCCSc1nnc(NC(=O)Nc2ccc(C)cc2)s1 -0.563%
Cc1nn(C)c(Sc2ccccn2)c1[N+](=O)[O-] 17.8%
OCCNc1nc2ccccc2nc1NCCO 0.991%
COC(=O)/C(=C\Nc1ccc(Oc2ccc(F)cc2F)nc1)NC(=O)c1ccccc1 8.42%
O=C(CSc1nc2ccccc2n1Cc1ccccc1Cl)N/N=C/c1ccccc1C(=O)O -14.6%
CCCCCNc1nc2sc3c(c2c(=O)n1-c1cccc(Cl)c1)CCN(C)C3 10.2%
O=C(O)c1ccccc1Sc1ccccc1S(=O)(=O)NC1CCCCC1 -9.91%
COc1cc(/C=C/c2nc3ccc([N+](=O)[O-])cc3s2)ccc1OCC(=O)O 18.5%
O=C(O)CC(CCc1ccccc1)OC1OC(CO)C(O)C(O)C1O (centres undefined) -29.1%
CCCSc1cc(Cl)nc(N)n1 -0.0734%
NCCc1ccc(O)c(O)c1 -0.396% [at 82.4 µM]
C(=C\c1nccc2c1[nH]c1ccccc12)/c1ccccc1 10.1%
COc1ccc(C2Sc3ccccc3N(CCN(C)C)C(=O)C2OC(C)=O)cc1 (centres undefined) -5.56%
CCOC(=O)c1cnc2c(F)ccc(F)c2c1Sc1ccccc1 8.39%
Cc1onc(-c2c(Cl)cccc2Cl)c1C(=O)c1ccc(F)cc1 -0.245%
Clc1ccc(C2=Nn3c(Cn4nnc5ccccc54)nnc3SC2)cc1 2.69%
Nc1c(Cl)ncnc1NCC(O)CO (centres undefined) -0.893%
Cn1ncc2c(c(SCc3ccc(Cl)cc3Cl)nn2C)c1=O 16.1%
CCOC(=O)c1cn2nc(Oc3ccc(C(=O)OC)cc3)ccc2n1 -15.3%
Cc1c(-c2ccccc2)[n+](=O)c(-c2ccc(Br)cc2)c(C)n1[O-] 26.5%
CCOC(=O)C1=C(C)N(CC(C)C)C(=O)/C1=C\c1cccs1 14.3%
Oc1ccccc1/C=N/Nc1nn[nH]n1 6.96%
COc1ccc(C(=O)COc2ccc(C)cc2NC(C)=O)cc1 1.31%
COc1ccccc1OCc1ccc(C(=O)NN)o1 0.502%
Cc1cccc(C)c1NC(=S)N1CCOCC1 3.77%
Cc1nc(SCc2cccc(F)c2)c2oc3ccccc3c2n1 -3.14%
C/C(=N\Nc1cccc(Cl)c1)C1(C)N(O)C(C)(C)C(c2ccco2)=[N+]1[O-] (centres undefined) 18.1%
O=C(Nc1ccc(Cl)cc1)NC1CCCCNC1=O (centres undefined) 2.89%
Cc1ccc(N/N=C(\C#N)C(=N)N2CCCCC2)cc1 59.2%
Cc1cc(NC(=O)CSc2nc3ccccc3[nH]2)n(-c2ccccc2)n1 1.11%
c1ccc(-c2nnc(-c3ccccn3)nc2NC2CCCCC2)cc1 -3.48% [at 82.4 µM]
CC(=O)Oc1cc2c3c(c1)/C(=C1/SC(=S)NC1=O)C(=O)N3C(C)(C)C=C2C 14.8%
CC(/C=N/n1c(-c2ccccn2)n[nH]c1=S)=C\c1ccccc1 -4.6%
COc1ccccc1/C=C/C=NC1C(=O)N(c2ccccc2)[N+](C)=C1C (centres undefined) -5.85%
NS(=O)(=O)c1ccc(N/N=C/c2ccc(C(=O)O)cc2)c([N+](=O)[O-])c1 94.8%
Cn1c(SCC(=O)NC(=O)Nc2ccccc2)nnc1-c1ccncc1 -1.38%
Cc1nc2ccccc2nc1N1CCCC1 17.1%

Potency, active:
Cc1cc(O)c(C=O)c2c1C(=O)Oc1c(COC(=O)/C=C/C(=O)O)c(O)c(C(=O)O)c(C)c1O2 28.2 µM
O=C(NC(=S)NNC(=O)c1ccccc1O)c1ccco1 3.16 µM
Cc1ccc2c(c1C)NC(C(=O)O)C1CC=CC21 (centres undefined) 7.08 µM
Cc1[nH]c(=O)[nH]c1C(=O)CCCCC(=O)OCC(=O)Nc1ccccn1 0.0447 µM
O=C1OCC2OC(O)C(O)C(O)C2OC(=O)c2cc(O)c(O)c(O)c2-c2c(O)c(O)c3oc(=O)c4c(c(O)c(O)c5oc(=O)c2c3c54)-c2c1cc(O)c(O)c2O (centres undefined) 0.398 µM
O=C(O[C@@H]1OC2COC(=O)c3cc(O)c(O)c(O)c3-c3c(cc(O)c(O)c3O)C(=O)O[C@@H]([C@H]1O)[C@@H]2O)c1cc(O)c(O)c(O)c1 0.891 µM
Cc1ccc(Cl)cc1NC(=S)N(CCN(C)C)C(C)c1ccccn1 (centres undefined) 1.22 µM
O=C1c2ccccc2C(=O)N1/N=C/c1ccc(O)c(O)c1O 2.82 µM

From PubChem BioAssay AID504375 (National Center for Advancing Translational Sciences (NCATS), 2011)
